B1: ACCCAGU (DNA:RNA)
RNA: GGGAGACCGGAAUUCAGAUUGUCCACCCAGUUUAAAUCCCGUCGUAGCCACCA
DNA 1: CAATCTGAATTCCGGTCTCCC
DNA 2: TGGTGGCTACGACGGGATT
B2: GCGCGCA (DNA:RNA)
RNA: B1 RNA with A25G, C27G, A29G, G30C, U31A
DNA 1: CAATCTGAATTCCGGTCTCCC
DNA 2: TGGTGGCTACGACGGGATT
B3: GCAUAUG (DNA:RNA)
RNA: B1 RNA with A25G, C27A, C28U, G30U, U31G
DNA 1: CAATCTGAATTCCGGTCTCCC
DNA 2: TGGTGGCTACGACGGGATT
B4: GCGCAUC (DNA:RNA)
RNA: B1 RNA with A25G, C27G, G30U, U31C
DNA 1: CAATCTGAATTCCGGTCTCCC
DNA 2: TGGTGGCTACGACGGGATT
B5: GCGCAUG (DNA:RNA)
RNA: B1 RNA with A25G, C27G, G30U, U31G
DNA 1: CAATCTGAATTCCGGTCTCCC
DNA 2: TGGTGGCTACGACGGGATT
B6: GCAUGUC (DNA:RNA)
RNA: B1 RNA with A25G, C27A, C28U, A29G, G30U, U31C
DNA 1: CAATCTGAATTCCGGTCTCCC
DNA 2: TGGTGGCTACGACGGGATT
B7: GUCCGUC (DNA:RNA)
RNA: B1 RNA with A25G, C26U, A29G, G30U, U31C
DNA 1: CAATCTGAATTCCGGTCTCCC
DNA 2: TGGTGGCTACGACGGGATT
B8: GCAUGUG (DNA:RNA)
RNA: B1 RNA with A25G, C27A, C28U, A29G, G30U, U31G
DNA 1: CAATCTGAATTCCGGTCTCCC
DNA 2: TGGTGGCTACGACGGGATT
B9: GCACAUG (DNA:RNA)
RNA: B1 RNA with A25G, C27A, G30U, U31G
DNA 1: CAATCTGAATTCCGGTCTCCC
DNA 2: TGGTGGCTACGACGGGATT
B10: AUGUGUG (DNA:RNA)
RNA: B1 RNA with C26U, C27G, C28U, A29G, G30U, U31G
DNA 1: CAATCTGAATTCCGGTCTCCC
DNA 2: TGGTGGCTACGACGGGATT
B11: CAAUGUA (DNA:RNA)
RNA: GGGAGACCGGAAUUCAGAUUGUCCCAAUGUAUUAAAUCCCGUCGUAGCCACCA
DNA 1: CAATCTGAATTCCGGTCTCCC
DNA 2: TGGTGGCTACGACGGGATT
B12: CUCAACC (DNA:RNA)
RNA: B1 RNA with A25C, C26U, C28A, G30C, U31C
DNA 1: CAATCTGAATTCCGGTCTCCC
DNA 2: TGGTGGCTACGACGGGATT
B13: GAUGAAG (DNA:RNA)
RNA: B1 RNA with A25G, C26A, C27U, C28G, G30A, U31G
DNA 1: CAATCTGAATTCCGGTCTCCC
DNA 2: TGGTGGCTACGACGGGATT
B14: ACGCGCU (DNA:RNA)
RNA: B1 RNA with C27G, A29G, G30C
DNA 1: CAATCTGAATTCCGGTCTCCC
DNA 2: TGGTGGCTACGACGGGATT
B15: GAGAGCU (DNA:RNA)
RNA: B11 RNA with C25G, A27G, U28A, U30C, A31U
DNA 1: CAATCTGAATTCCGGTCTCCC
DNA 2: TGGTGGCTACGACGGGATT
B16: ACGUGAA (DNA:RNA)
RNA: B11 RNA with C25A, A26C, A27G, U30A
DNA 1: CAATCTGAATTCCGGTCTCCC
DNA 2: TGGTGGCTACGACGGGATT
B17: CGUCAAG (DNA:RNA)
RNA: B1 RNA with A25C, C26G, C27U, G30A, U31G
DNA 1: CAATCTGAATTCCGGTCTCCC
DNA 2: TGGTGGCTACGACGGGATT
B18: CCUGCAA (DNA:RNA)
RNA: B11 RNA with A26C, A27U, U28G, G29C, U30A
DNA 1: CAATCTGAATTCCGGTCTCCC
DNA 2: TGGTGGCTACGACGGGATT
B19: UGAUUGU (DNA:RNA)
RNA: B1 RNA with A25U, C26G, C27A, C28U, A29U
DNA 1: CAATCTGAATTCCGGTCTCCC
DNA 2: TGGTGGCTACGACGGGATT
B20: UGAAUGU (DNA:RNA)
RNA: B1 RNA with A25U, C26G, C27A, C28A, A29U
DNA 1: CAATCTGAATTCCGGTCTCCC
DNA 2: TGGTGGCTACGACGGGATT
B21: UGAAAUG (DNA:RNA)
RNA: B11 RNA with C25U, A26G, U28A, G29A, A31G
DNA 1: CAATCTGAATTCCGGTCTCCC
DNA 2: TGGTGGCTACGACGGGATT
B22: CUGAAUG (DNA:RNA)
RNA: B11 RNA with A26U, A27G, U28A, G29A, A31G
DNA 1: CAATCTGAATTCCGGTCTCCC
DNA 2: TGGTGGCTACGACGGGATT
B23: CUGAAUC (DNA:RNA)
RNA: B11 RNA with A26U, A27G, U28A, G29A, A31C
DNA 1: CAATCTGAATTCCGGTCTCCC
DNA 2: TGGTGGCTACGACGGGATT
B24: CCCUGAA (DNA:RNA)
RNA: B11 RNA with A26C, A27C, U30A
DNA 1: CAATCTGAATTCCGGTCTCCC
DNA 2: TGGTGGCTACGACGGGATT

Substitutions are numbered along the chain they refer to; changes in the protein carry UniProt numbers. Over roughly 16,000 sequences, “ka relative to ugcaugu” has its median near 0.0091; the highest 2% begin near 0.032. What follows is part of a selection rich in the highest values, with near analogues and random picks from the rest.

The assay deals with T1, RBFOX1 RRM (Homo sapiens, UniProt Q9NWB1 109-208).
T1 sequence: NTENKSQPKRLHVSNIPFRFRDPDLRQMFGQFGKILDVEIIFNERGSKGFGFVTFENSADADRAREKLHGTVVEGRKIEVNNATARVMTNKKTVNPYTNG
The assay can be described thus: EMSA; HiTS-Eq, 1 nM pool, 10 min; buffer printed only for the single-RNA assays: 10 mM Tris pH 7.5, 150 mM NaCl, 3.4 mM EDTA, 0.001% NP-40, 30 C. The conditions noted are these: tags: His6 N-terminal (pET28a); label: 5' 32P. In a few lines:
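Purified RbFox RRM (wild type or mutant) was equilibrated for 10 min in 50 µL with 1 nM of a 5′-radiolabelled pool of RNA with 7 randomized nucleotides, its flanks annealed to DNA oligonucleotides, across increasing protein concentrations. Free RNA was separated by 8% native PAGE, excised, reverse-transcribed, PCR-barcoded and sequenced on an Illumina HiSeq 2500. Relative association constants came from read-count changes of each variant against the control reaction, normalised to the cognate motif.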
As to B1, the binding signal was 0.00233 KA relative to UGCAUGU.

As to B2, the binding signal was 0.0238 KA relative to UGCAUGU.

On to B3, for which the binding signal is 0.00982 KA relative to UGCAUGU.

For B4, the binding signal is 0.0246 KA relative to UGCAUGU.

Take B5: the binding signal was 0.843 KA relative to UGCAUGU.

On to B6, for which the binding signal was 0.689 KA relative to UGCAUGU.

As to B7, the binding signal is 0.0149 KA relative to UGCAUGU.

With B8, the binding signal was 0.8 KA relative to UGCAUGU.

Take B9: the binding signal is 0.0141 KA relative to UGCAUGU.

In the case of B10, the binding signal is 0.0208 KA relative to UGCAUGU.

Regarding B11, the binding signal is 0.00174 KA relative to UGCAUGU.

As to B12, the binding signal is 0.000946 KA relative to UGCAUGU.

In the case of B13, the binding signal was 0.0183 KA relative to UGCAUGU.

With B14, the binding signal is 0.00889 KA relative to UGCAUGU.

Consider B15, for which the binding signal was 0.016 KA relative to UGCAUGU.

On to B16, for which the binding signal was 0.00505 KA relative to UGCAUGU.

With B17, the binding signal was 0.0065 KA relative to UGCAUGU.

Consider B18, for which the binding signal is 0.00899 KA relative to UGCAUGU.

For the molecule B19, the binding signal is 0.0253 KA relative to UGCAUGU.

Regarding B20, the binding signal is 0.0386 KA relative to UGCAUGU.

Take B21: the binding signal was 0.0128 KA relative to UGCAUGU.

In the case of B22, the binding signal was 0.0348 KA relative to UGCAUGU.

With B23, the binding signal was 0.00905 KA relative to UGCAUGU.

For B24, the binding signal was 0.00426 KA relative to UGCAUGU.

Source of the values: article PMC9911399, “Two distinct binding modes provide the RNA-binding protein RbFox with extraordinary sequence specificity”.
